tim23-1 inh – growth inhibitors of tim23-1 mutant yeast, primary screen, luminescence, uHTS | inhibition, % at 20 µM | hit rate 1.3% among 330,000 | S. cerevisiae tim23-1 growth, BacTiter-Glo luminescence, 24 h;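 active = growth inhibition of the mutant yeast at or above 50%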;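 note: temperature-sensitive mutant grown at 25 °C; plate controls were DMSO-treated mutant yeast for no effect and medium wells lacking yeast for full effect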
V-ATPase pH – regulators of yeast V-ATPase proton pumping, primary screen, pHLuorin cytosolic pH fluorescence; S. cerevisiae; AID 504577, 2011; hit rate 0.37% among 350,000; response, % at 10 µM; in the data active = response mostly above about 7.3%, no sharp cut-off; inactive = mostly below about 5.4%; note: actives read high
PfHsp90 yeast 2 – growth inhibition of PfHsp90-expressing yeast, primary screen, antimalarial PfHsp90 inhibitor project, S. cerevisiae, BacTiter-Glo luminescence, single point, set 2; AID 504621, 2011; BacTiter-Glo ATP, 48 h; yeast lacking PDR1 and PDR3 efflux regulators; hit rate 0.32% among 310,000; inhibition, % at 9.4 µM;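 active = every replicate shows inhibition above about 80%, whatever the replicate mean, limit read from the data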;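 note: 0% = DMSO neutral controls and 100% = 20 µM radicicol positive controls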
tim10-1 inh – growth inhibitors of tim10-1 mutant yeast, primary screen, luminescence, uHTS | S. cerevisiae tim10-1 ts strain growth, BacTiter-Glo, 24 h | inhibition, % at 20 µM | hit rate 2.2% among 330,000;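 active = inhibition of at least 40%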;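 note: mutant grown at 25 °C; 0% = DMSO wells with yeast and 100% = wells holding no yeast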
TIM10 inh – growth inhibitors of isogenic TIM10 control yeast, primary screen, counter-screen for tim10-1 yeast inhibitor project, luminescence, uHTS. S. cerevisiae TIM10 strain growth, BacTiter-Glo luminescence, 24 h. inhibition, % at 10 µM. hit rate 1.4% among 330,000. AID 463195, 2010;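 active = inhibition of 40% or more at the single tested concentration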;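 note: wild-type TIM10 isogenic control strain grown at permissive 25 °C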
tim10-1 conf – growth inhibitors of tim10-1 mutant yeast, confirmation, single concentration, luminescence, S. cerevisiae; hit rate 56% among 7,400; inhibition, % at 20 µM; S. cerevisiae tim10-1 ts strain growth, BacTiter-Glo, 24 h; shares compounds with tim10-1 inh;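 active = inhibition of yeast growth at or above a set limit in either of two repeat tests at 20 µM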;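 note: tim10-1 mutant grown at permissive 25 °C to find synthetic lethal compounds; 0% = DMSO yeast wells and 100% = medium wells without yeast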
Starred values were filed as active, the others as inactive; x = no result shown. The list is not random: actives were taken first. Their share in the collection is about 3.7%.

SMILES	tim23-1 inh	V-ATPase pH	PfHsp90 yeast 2	tim10-1 inh	TIM10 inh	tim10-1 conf
O=C(Nc1ccccc1N1CCCCC1)c1ccc([N+](=O)[O-])o1	29	0	x	51*	34	51*
C/C(=N/NC(=O)CNC(=O)Cc1ccccc1)c1ccc(Cl)cc1	-3	-2	5	15	10	x
Cc1ccc(S(=O)(=O)N2CCN(CC(O)COc3ccccc3)CC2)cc1 (stereo unspecified)	22	-2	-28	10	6	x
N#C/C(=C\c1ccc(OCC(N)=O)cc1)C(=O)NC1CC1	-4	1	5	-14	-1	x
Cc1nc2c(-c3ccc(F)cc3)c(C)nn2c(N2CCOCC2)c1C	34	-5	-3	45*	31	26
CC(=O)N1CCN(c2nnc(-c3ccccc3)c3ccccc23)CC1	-58	2	19	-46	-30	x
O=c1c2ccccc2nnn1CSc1ccc2c(c1)OCCO2	40	-4	62	42*	21	35*
O=C1c2ccccc2C(=O)N1CC1CCCO1 (stereo unspecified)	-7	-3	-5	-18	-3	x
Cc1oc2ccc(O)cc2c1C(=O)c1ccc([N+](=O)[O-])cc1	45	1	10	45*	28	27
Oc1ccc(-c2nccc(-c3ccc(Cl)cc3)n2)cc1	49	1	9	42*	36	43*
COc1ccc(CC(=O)NC2CCCc3ccccc32)cc1 (stereo unspecified)	11	1	x	16	-17	x
CCN(Cc1ccncc1)Cc1c(O)ccc2cc(Br)ccc12	30	x	x	46*	30	22
COc1ccc(-n2c(/C=C3\C(=O)N(C)c4ccccc43)nc3ccccc3c2=O)cc1	33	1	-15	24	12	x
Cc1ccccc1OCCC(=O)OCC(=O)NC1CC1	-14	-1	8	-6	0	x
O=C(CNC(=S)N(Cc1ccccc1)Cc1ccccc1F)NCCc1ccccc1	17	-2	x	41*	11	24
O=C(CCS(=O)(=O)Cc1ccccc1F)N1CCc2ccccc2C1	25	-4	-11	16	9	x
Nc1nc(SCc2ccc(Cl)cc2Cl)n[nH]1	19	6	-3	10	7	x
Cc1ccc(S(=O)(=O)CCc2ccncc2)cc1	-12	1	-13	2	4	x
CC1CC(C)CN(S(=O)(=O)c2ccc(C(=O)Nc3nnc(-c4cccs4)o3)cc2)C1 (stereo unspecified)	6	-1	-54	42*	18	21
COc1ccc(CNC(=O)COC(=O)c2c(NC(C)=O)sc(C)c2C)cc1	7	2	-7	16	4	x
COc1ccc(Nc2nc3nonc3nc2N2CCCCC2)cc1	30	3	2	15	8	x
O=C(c1cc2c(s1)CCCCC2)N1CCN(c2ncccn2)CC1	36	-1	32	45*	18	29
COc1cccc(NC(=S)Nc2cccc3ccccc23)c1	33	6	-4	55*	38	23
Fc1cccc(NC(=S)NCc2ccccc2Cl)c1	38	-1	-23	50*	29	44*
CN(C)CCN(C(=O)c1cccc2ccccc12)c1nc2cc3c(cc2s1)OCO3	28	-2	-4	45*	26	-1
SMILES	tim23-1 inh	V-ATPase pH	PfHsp90 yeast 2	tim10-1 inh	TIM10 inh	tim10-1 conf
CCc1ccc2oc(C(=O)N3CCN(c4ccccc4OC)CC3)cc(=O)c2c1	39	-1	6	48*	12	18
Cc1ccnc2nc(C(=O)OCC(=O)N(Cc3ccccc3)C(C)(C)C)nn12	4	1	-1	3	-6	x
CCC/C=N/NC(=O)c1[nH]c2c([N+](=O)[O-])cccc2c1C	11	x	-12	41*	32	20
CSc1ncc(CN2CCc3c([nH]c4ccccc34)C2c2cccc(O)c2)cn1 (stereo unspecified)	13	3	-26	17	5	x
Nc1nnc(-c2ccccc2)s1	21	-1	-1	92*	5	8
CC1=C(C(=O)N2CCc3ccccc32)C2(CCC(C)CC2)OC1=O (stereo unspecified)	28	2	9	48*	22	33*
COc1cc(CNCc2c[nH]c3ccccc23)cc(OC)c1	5	0	-52	23	6	x
COc1ccc(C(=O)NCC(=O)OCC(=O)NC23CC4CC(CC(C4)C2)C3)cc1	31	1	-6	19	19	x
Clc1ccc(Cn2c(/C=C/c3ccco3)nc3ccccc32)cc1	45	2	8	48*	31	40*
Cc1cccc(CSCc2ccc(C(=O)NCC3CCCO3)o2)c1 (stereo unspecified)	0	0	16	-12	-54	x
Cc1ccc(S(=O)(=O)N(C(=N)N)c2nc(N(C)C)nc(N(C)C)n2)cc1	2	1	-11	-1	5	x
O=C(O)c1cccc(-c2noc(-c3cccc(Cl)c3)n2)c1	21	-3	-6	21	5	x
Cc1cccc(N2C(=O)CN(Cc3cccs3)C2=S)c1	45	6	19	42*	33	25
CC(C)C[C@@H](CSc1ccc(Br)cc1)N1CCN(C)CCC1=O	12	-2	x	14	8	x
Cc1cc(-c2nc3ncccc3o2)ccc1N	16	2	-9	-6	14	x
COc1ccc(/C=N/NC(=O)CCn2c3ccccc3c3ccccc32)cc1O	43	3	0	45*	33	16
O=C(c1cc2ccccc2o1)N1CCN(Cc2nc3ccccc3s2)CC1	x	1	x	x	x	x
COc1cc2nc(N3CCN(c4cc(C)ccc4C)CC3)nc(N)c2cc1OC	5	0	11	45*	-12	7
COc1ccc(-c2csc(NC(=O)C3=NN(c4ccccc4)C(=O)CC3)n2)cc1	22	1	-14	16	17	x
Cc1ccc(/C(N)=N/OC(=O)Cc2ccccc2)cc1	28	-1	-15	33	40	x
CCCCN(C(=O)Cn1ncc(Cl)c(Cl)c1=O)c1c(N)n(CC(C)C)c(=O)[nH]c1=O	3	-1	-10	0	-3	x
COC(=O)C1CN(C(=O)COc2ccccc2)c2ccccc2O1 (stereo unspecified)	11	0	-13	23	14	x

Bioassay records (PubChem)
